# Measured values reported in ChEMBL document CHEMBL4513134, “CO-ADD screening of University of Queensland (Australia) compounds” (2021).
# Potency and affinity values are given separately.
# Key:
# Klebsiella pneumoniae = details: Concentration 32 ug.mL-1; ASSAY_TEST Inhibition of Bacterial Growth; detection method Absorption (OD600); MEDIA CAMHB; plate type 384well; NBS; CORNING #3640; time 18 hr
# Candida albicans = details: 32 ug/mL
# Cryptococcus neoformans = details: Concentration 32 ug.mL-1; ASSAY_TEST Inhibition of Fungal Growth; detection method Resazurin; Absorption (OD600-OD570); plate type 384well; NBS; CORNING #3640
SMILES,Inhibition (Klebsiella pneumoniae),Inhibition (Candida albicans),Inhibition (Cryptococcus neoformans)
Cn1c([N+](=O)[O-])cnc1C(=O)NC1CC1,0.14%,5.96%,-21.85%
Cn1c([N+](=O)[O-])cnc1C(=O)NCc1cccc(OC(F)(F)F)c1,27.4%,11.6%,-18.54%
CN(C)C(=O)c1ncc([N+](=O)[O-])n1C,22.37%,10.4%,-8.01%
Cc1ccc(CCNC(=O)c2ncc([N+](=O)[O-])n2C)cc1,27.87%,12.1%,-8.7%
CC(NC(=O)c1ncc([N+](=O)[O-])n1C)c1ccc(F)cc1 (stereo not given),14.44%,6.03%,-25.7%
Cn1c([N+](=O)[O-])cnc1C(=O)NCc1ccccn1.O=C(O)C(F)(F)F,22.41%,4.77%,-18.89%
Cn1c([N+](=O)[O-])cnc1C(=O)N1CCCC1,30.2%,7.94%,-19.05%
Cn1c([N+](=O)[O-])cnc1C(=O)N1CCOCC1,22.51%,14.1%,-21.61%
Cn1c([N+](=O)[O-])cnc1C(=O)NCc1ccc(F)cc1,15.94%,7.55%,-24.39%
Cn1c([N+](=O)[O-])cnc1C(=O)NCc1ccc(OC(F)(F)F)cc1,21.15%,21.3%,2.62%
